This is an account of results in PubChem BioAssay (NCATS).

Some of the results follow. Where a call stands in place of a potency, no number is given. Records with an inconclusive call do not appear. Calls of active or inactive are those of the source. Calls follow the shape of the dose curve; as a rule, active = well fitted inhibition curve with a large enough effect; inconclusive = small, poorly fitted or top-dose-only effect; inactive = flat fitted curve, though single readings scatter.
Potency is read from the fitted curve at half-maximal effect.

The assay in a line: qHTS Assay for Inhibitors of Fructose-1,6-bisphosphate Aldolase from Giardia Lamblia: Mammalian cellular toxicity (AID 2786).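 Also: compound exposure lasted 48 h before reading; nearly all actives have a fitted effect of over 60% in size.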 The conditions noted are these: mammalian cell viability counter-screen; series mostly up to 57.5 µM. The source says:
NIH Chemical Genomics Center [NCGC]
NIH Molecular Libraries Probe Production centers Network [MLPCN]
Assay Provider: Osnat Herzberg, University of Maryland
The objective of this project is to obtain compounds that inhibit Giardia lamblia growth. G. lamblia is a human pathogen which afflicts impoverished nations; it is the most common cause of outbreaks of diarrhea in the United States. During the course of our study of potential drug targets in Giardia, we have identified the Class II (Zn2+ functions in electrophilic catalysis) fructose-1,6-bisphosphate aldolase (FBPA) as an excellent candidate for drug targeting. FBPA is a key glycolytic pathway enzyme, essential for G. lamblia survival. The human FBPA belongs to the Class I aldolases, which have a different substrate binding site structure and a radically different catalytic mechanism (employing a lysine-Schiff base intermediate). Therefore, affinity-based or mechanism-based inhibitors of the Giardia FBPA are expected not to interfere with the catalytic function of the human FBPA.
A glyceraldehyde-3-phosphate dehydrogenase/triose phosphate isomerase/NAD/arsenate coupled assay was adapted to the 1536-well HTP format for use in the primary screen. This was done by coupling it to a diaphorase/resazurin/resorufin reaction that can be monitored by fluorescence (excitation, 544 nm; emission, 590 nm). Compounds identified in this screen will be further evaluated by coupling the glycerol-3-phosphate/triose phosphate isomerase/NADH assay to a phenazine methosulfate/tetranitroblue tetrazolium color reaction. False positives due to the dehydrogenases and diaphorase inhibition will be eliminated, and selectivity assay will triage inhibitors of mammalian triose phosphate isomerase and the Class I FBPA. G. lamblia FBPA inhibitors identified by the in vitro analyses will be examined for growth inhibition of Giardia trophozoites, and for cytotoxicity in human cells.
This assay addresses whether hits in the primary screen are cytotoxic to mammalian cells, using Chinese hamster ovary cells as a surrogate.
2uL/well media was dispensed per well into 1536-well white solid-bottom plates using Multidrop Combi dispenser. Subsequently, 23 nL/well compound solutions or DMSO controls were dispensed to the assay plates via a pintool workstation. The Chinese hamster ovary (CHO) cells were grown in T225 flasks to 70% confluence under a standard cell culture condition (ATCC), detached with 0.25% Trypsin/EDTA, and seeded at 250 cells/well in 5uL medium (Dulbecco's Modified Eagle Medium, 10% fetal bovine serum, 1x penicillin/streptomycin). The plates were incubated at 37 °C with 5% CO2 and 95% humidity for 48 hours, and then ATP content was measured following the addition of 4uL/well of ATPlite reagent and a 20 min incubation on a ViewLux plate reader.
Keywords: Fructose-bisphosphate aldolase, FBPA , Giardia lamblia , Giardia, HTS, Inhibitors
With `Cc1ccc(C(=O)Nc2nnc(C3=COCCO3)o2)cc1C`, the Potency entry is “inactive”. The result for `O=c1nc(N/N=C/c2ccco2)cn[nH]1` reads “inactive”; that for `Clc1cccc(CN2COc3c(cc(Cl)c4cccnc34)C2)c1`, 20 µM (active). The result for `O=C(NC(=S)Nc1ncccn1)c1ccccc1Br` reads “inactive”; that for `C=C(C)CNC(=S)N/N=C/c1ccccc1OCC(=O)O`, “inactive”.

`COc1ccccc1CN1CCN(Cc2cc(OC)c(OC)cc2OC)CC1`: the Potency result is “inactive”. Turning to `O=C(Nc1ccccc1Cl)O/N=C(/c1ccccc1)c1ccccn1`, the Potency entry was “inactive”. The result for `COCCN(C(=S)Nc1ccccc1OC)C1CCN(C(C)C)CC1` reads “inactive”; that for `CN1CCCc2cc(C#N)c(=O)[nH]c21`, “inactive”.

As to `O=C(CN1C(=O)COc2ccccc21)Nc1ccc(F)cc1`, the Potency entry was “inactive”. The result for `Cc1cc(C)n(-c2ccc(Cl)c(C(=O)O)n2)n1` reads “inactive”; that for `CCN(CC(=O)Nc1ccc(S(=O)(=O)N2CCCC2)cc1)CC(=O)Nc1cccc(OC)c1`, “inactive”. `O=C(N/N=C/c1ccccn1)c1cccnc1`: the Potency result is “inactive”. In the case of `O=[N+]([O-])c1ccc2nc(-c3ccccn3)[nH]c2c1`, the Potency is 25.1 µM (active). Take `O=C(O)Cn1c(Cc2ccccc2)nc2ccccc21`: the Potency entry was “inactive”. Then `CCc1ccc2c(c1)C1(NN=C(c3ccccc3)S1)C(=O)N2` (stereo not given), with 25.1 µM (active). Then `COc1ccc(CN2CCN(Cc3ccc(OC)c(OC)c3OC)CC2)cc1`, with “inactive”; and `COc1cc(CN2CCN(Cc3ccc(C)cc3)CC2)c([N+](=O)[O-])cc1OC`, with “inactive”; and `O=C(Nc1nnc(-c2ccco2)o1)c1ccc(S(=O)(=O)N2CCOCC2)cc1`, with “inactive”. The result for `CC(C)(c1ccccc1)c1ccc(OCCN2CCCC2)cc1` reads “inactive”.

For `Cc1ccc(OCCCCc2c(C)n[nH]c2C)cc1`, the Potency result is “inactive”. Then `O=C(CN1CCN(Cc2ccccc2)CC1)Nc1ccc(F)c(F)c1`, with “inactive”; and `Cc1cccc(C)c1OCCN1CCOCC1`, with “inactive”. `COc1ccc(N=Nc2c(-c3ccc(OC)cc3)[nH]oc2=O)cc1`: the Potency result is “inactive”.

As to `O=S(=O)(c1ccc(NC(=S)NN=C(C2CC2)C2CC2)cc1)N1CCOCC1`, the Potency result was “inactive”. For `C/C(=N\NC(N)=S)c1cccnc1`, the Potency entry was “inactive”. Then `CN1CCN(CCCCOc2ccccc2-c2ccccc2)CC1`, with “inactive”. Then `O=C1CCCN1CCCNC(=S)Nc1ccc(F)c(Cl)c1`, with “inactive”; and `Cc1cc(C)c2c(=O)[nH]c(SCC(=O)Nc3ccc(Br)cc3)nc2n1`, with “inactive”. The result for `COc1ccc(OC)c(Nc2nc(-c3ccc(O)c(O)c3)cs2)c1` reads “inactive”. Consider `CCN(CC(=O)NC(=O)NCc1ccccc1)Cc1nc2ccccc2c(=O)[nH]1`, for which the Potency entry was “inactive”. Then `Cc1nc(N2CCOCC2)sc1C(=O)NN`, with “inactive”; and `COc1ccc(C(=O)NC(=S)N2CCCCC2c2cccnc2)cc1OC` (stereo not given), with “inactive”. Then `Cc1cc(C)nc(N/N=C/c2ccc([N+](=O)[O-])o2)n1`, with “inactive”; and `O=[N+]([O-])c1cc([N+](=O)[O-])c2cccnc2c1O`, with “inactive”. The result for `CC(=O)NC1CCN(CC(=O)Nc2nccs2)CC1` reads “inactive”; that for `CCN1CCc2c(C#N)c(NCc3ccccc3)nc(NCCO)c2C1`, “inactive”. With `Oc1[nH]c2ccc(Br)cc2c1N=Nc1nn[nH]n1`, the Potency entry is “inactive”. Take `C=CCc1cc(C)ccc1OCCCn1ccnc1`: the Potency entry is “inactive”. The result for `Cc1csc(NC(=O)CN2CCCCCC2)n1` reads “inactive”.
